Compounds with a hit are over-represented: about 0.27% of the library has one in this group of screens.
MBNL1-CUG inh: qHTS Assay for Inhibitors of MBNL1-poly(CUG) RNA binding; Muscleblind-like protein 1 (Homo sapiens), Q9NR56; TR-FRET MBNL1-His/biotin-(CUG)12 binding, 665/545 ratio; Potency, µM (highest dose often 57.5 µM), inactives show top-dose activity change, negative = inhibition, actives largely listed as inhibitors; actives 0.036% (n = 280,000); active = well fitted inhibition curve with a large enough effect in the signal ratio, with a control signal flat, not every such curve was filed as active; inconclusive = small, poorly fitted or top-dose-only effect, or effect the other way, or a change in a side signal; inactive = no such curve, though single readings can be large or run the other way; the % refers to the signal ratio; also: % is scaled to controls: 0 for no effect and ±100 for the full control effect
Target sequence (Q9NR56 whole entry, looked up): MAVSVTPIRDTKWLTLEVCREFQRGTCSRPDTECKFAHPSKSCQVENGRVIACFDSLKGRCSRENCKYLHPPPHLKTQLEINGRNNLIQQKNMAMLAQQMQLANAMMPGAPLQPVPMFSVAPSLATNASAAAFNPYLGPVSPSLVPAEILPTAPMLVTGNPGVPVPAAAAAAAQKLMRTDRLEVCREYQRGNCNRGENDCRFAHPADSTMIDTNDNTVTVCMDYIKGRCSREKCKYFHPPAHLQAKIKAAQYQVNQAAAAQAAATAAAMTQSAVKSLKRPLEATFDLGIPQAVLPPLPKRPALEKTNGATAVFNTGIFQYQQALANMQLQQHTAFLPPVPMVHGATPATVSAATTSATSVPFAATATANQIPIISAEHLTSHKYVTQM
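Compounds (final 92 nM to 58 uM) are added to His-tagged MBNL1 and biotin-(CUG)12, then terbium anti-His antibody and streptavidin-XL665 (5 nM final). After 60 min at room temperature, the 665/545 nm ratio is read.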
Tb PFK inh-1: qHTS Assay to Find Inhibitors of T. brucei phosphofructokinase; actives 0.17% (n = 330,000); T. brucei PFK, ADP-Glo luminescence; Potency, µM (highest dose often 57.5 µM), without a hit: top-dose activity, negative = inhibition, usual class: inhibitors;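 also: 0% = uninhibited 1x PFK enzyme wells and -100% = no-enzyme wells; nearly all actives have a fitted effect of over 60% in size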
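1.25 nM PFK with 0.5 mM F6P and 0.1 mM ATP in 0.1 M TEA pH 8.0, 5 mM MgCl2, incubated 45 min at room temperature; ADP measured by ADP-Glo luminescence; compounds titrated up to 57 uM.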
B2AR arrestin: qHTS assay of beta-arrestin-biased ligands of beta2-adrenergic receptor. beta-arrestin recruitment to beta2AR, cell-based reporter. actives 0.02% (n = 330,000). Beta-2 adrenergic receptor (Homo sapiens), P07550. AID 492947, 2010. Potency, µM (doses to about 46.1 µM), for inactives: at the highest dose activation, most hits filed as activators;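 also: 0% = DMSO controls and full agonism = EC100 isoproterenol or metaproterenol; nearly all actives have a fitted effect of over 65% in size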
BCR signal inh: qHTS Assay to Find Inhibitors of Chronic Active B-Cell Receptor Signaling | ABC-DLBCL IkBa-CBG/CBR reporter, luminescence ratio, 4 h | Potency, µM (highest dose often 46.1 µM), inactives show top-dose activity change, negative = inhibition, actives largely listed as inhibitors | actives 0.05% (n = 340,000) | AID 493014, 2011; active = well fitted inhibition curve with a large enough effect in the signal ratio, with a control signal flat, not every such curve was filed as active; inconclusive = small, poorly fitted or top-dose-only effect, or effect the other way, or a change in a side signal; the % refers to the signal ratio;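 also: plate controls were basal doxycycline-induced cells for no effect and cells given 10 µM MG132 for full effect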
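Doxycycline induced both beetle luciferases in TMD8 lymphoma cells; IKK-driven degradation limits the IkappaBalpha-fused green signal, while red luminescence normalises for cell number and nonspecific effects. Compounds tested up to 46 uM, 4 hrs.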
TbPFK ATP: Tb PFK orthogonal confirmatory assay using ATP depletion (Kinase-Glo Plus) as an alternative measure of Tb PFK activity: Hit Validation. shares compounds with Tb PFK inh-1. Tb PFK enzyme, ATP depletion, Kinase-Glo Plus luminescence. Potency, µM (doses to about 57.5 µM), inactives show at the highest dose inhibition. actives 47% (n = 1,100). AID 504636, 2011; calls by dose curve; also: nearly all actives have a fitted effect of over 60% in size
Tb PFK inh-2: Inhibitors of T. brucei phosphofructokinase: Hit Validation | shares compounds with Tb PFK inh-1 | purified T. brucei PFK, ADP-Glo luminescence, 45 min | Potency, µM (titrated, usually from 57.5 µM), inactives show top-dose activity change, negative = inhibition, usual class: inhibitors | actives 41% (n = 1,100) | AID 504637, 2011;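 also: plate controls were full PFK enzyme control for no effect and no enzyme control for full effect; nearly all actives have a fitted effect of over 60% in size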
The depositor's hits bear a star; ? = inconclusive; / = not tested or not shown. Unless noted, calls follow the shape of the dose curve; as a rule, active = well fitted curve in the direction sought with a large enough effect; inconclusive = small, poorly fitted or top-dose-only effect, or another doubt; inactive = no such curve, though single readings can be large; an effect the other way counts as inactive or inconclusive. Potency is read from the fitted curve at half-maximal effect.

SMILES	MBNL1-CUG inh	Tb PFK inh-1	B2AR arrestin	BCR signal inh	TbPFK ATP	Tb PFK inh-2
NC(=O)CNC(=O)C1CCCc2c1[nH]c1ccc(Cl)cc21 (stereo not given)	3.0%	6.01µM*	-0.7%	1.4%	2.39µM*	3.38µM*
O=C1CC(c2ccc(O)c(O)c2)Oc2c1ccc(O)c2O (stereo not given)	3.3%	?	-0.1%	8.8%	1.9µM*	2.13µM*
Fc1ccc(NC(=S)Nc2ccc(F)c(Cl)c2)cc1Cl	-2.6%	?	0.1%	?	?	-29.9%
O=C(NC1(C(F)(F)F)C(=O)Nc2c1c(=O)[nH]c(=O)n2-c1ccccc1)c1ccccc1Cl (stereo not given)	/	/	/	5.8%	/	/
COc1ccc(SC[C@H](Cc2ccccc2)N2CC[C@@H](C(C)(C)C)CCC2=O)cc1	/	?	-1.8%	1.1%	/	/
CCn1c(SCC(=O)Nc2ccc3c(c2)OCO3)nnc1C1CC1	-2.8%	16.1%	-0.2%	-1.7%	/	/
Nc1ncnc2c1ncn2[C@@H]1O[C@H](COP(=O)(O)OP(=O)(O)OP(=O)(O)O)[C@@H](O)[C@H]1O	/	?	0.2%	?	-29.2%	?
CC1Sc2ccc(S(=O)(=O)CCC(=O)N3CCN(c4cccc(Cl)c4)CC3)cc2NC1=O (stereo not given)	-5.1%	?	-1.0%	-3.1%	/	/
Nc1ncnc2c1ncn2[C@@H]1O[C@H](COP(=O)(O)O)[C@@H](O)[C@H]1O	-8.9%	22.2%	0.3%	?	/	/
CCOC(=O)c1c(NC(=O)COC(=O)c2cnccn2)sc(C(=O)NC)c1C	/	14.5%	-0.1%	-5.7%	/	/
Cc1cccc(N2CCN(S(=O)(=O)c3cc(C(=O)Nc4ccccc4Cl)ccc3F)CC2)c1C	/	/	/	-3.7%	/	/
CN(CC(=O)Nc1cccc(F)c1)C(=O)c1cc([N+](=O)[O-])ccc1N1CCCCC1	/	-6.2%	-0.3%	-1.8%	/	/
COc1ccc(-c2cc(=NCCC(=O)O)c3cc(C)ccc3o2)cc1	?	?	-1.0%	?	-29.9%	?
CC(C)(C)OC(=O)C[C@H]1C/C=C\C[C@H](CC(=O)N[C@H](CO)Cc2ccccc2)C(=O)N2CCC[C@H]2COC1=O	/	0.0%	-0.3%	-0.5%	/	/
CC(CS(=O)(=O)c1ccc2c(c1)NC(=O)CS2)C(=O)N1CCN(c2cccc(Cl)c2)CC1 (stereo not given)	5.1%	15.1µM*	0.1%	4.4%	21.3µM*	12µM*
CCOC(=O)c1c(-c2ccco2)csc1NC(=O)COC(=O)c1cnccn1	/	6.75µM*	?	3.9%	23.9µM*	-27.2%
COc1ccc(-c2c(C)nn3c(C(F)(F)F)cc(C)nc23)cc1OC	/	/	/	-1.8%	/	/
COc1cc(Br)c(Br)cc1N	8.0%	?	-0.4%	?	21.3µM*	?
O=C(NC(=S)Nc1ccc(F)c(Cl)c1)C1CC1	-8.7%	0.5%	10.2%	?	/	/
CSC(=NC#N)N1CCN(c2cccc(Cl)c2)CC1	-4.8%	16.9µM*	-3.7%	-21.6%	21.3µM*	10.7µM*
CC(CS(=O)(=O)c1ccc2c(c1)NC(=O)CS2)C(=O)NCc1ccccc1Cl (stereo not given)	0.2%	13.5µM*	0.5%	-1.2%	1.69µM*	1.9µM*
CCC(Sc1nnc(-c2ccc(F)cc2)c(-c2ccc(F)cc2)n1)C(=O)NC1CCCC1 (stereo not given)	/	/	/	0.9%	/	/
CCn1c2ccccc2c2cc(NC(=O)CSc3nnc(C4CC4)n3Cc3ccco3)ccc21	-4.1%	?	-0.1%	?	?	-27.7%
